# Bioassay records (PubChem BioAssay)
# Hits are enriched below; roughly 13% of the tested compounds scored in any of these assays.
# USP17 inh: inhibitors of human USP17 deubiquitinase | inhibition, % at 50 µM | purified USP17, Ub-rhodamine cleavage fluorescence, 3 h | 6.5% of 47,000 active | Ubiquitin carboxyl-terminal hydrolase 17-like protein 5 (Homo sapiens), A8MUK1
# USP30 block: inhibitors of human USP30 deubiquitinase; Ubiquitin carboxyl-terminal hydrolase 30 (Homo sapiens), Q70CQ3; purified USP30, Ub-rhodamine cleavage fluorescence; inhibition, % at 25 µM; 5.3% of 47,000 active; AID 1645860, 2021
# USP8 inh: inhibitors of human USP8 deubiquitinase. Ubiquitin carboxyl-terminal hydrolase 8 (Homo sapiens), P40818. purified USP8, Ub-rhodamine cleavage fluorescence, 30 min. inhibition, % at 20 µM. 4.2% of 47,000 active
# Target sequence (P40818 whole entry, looked up): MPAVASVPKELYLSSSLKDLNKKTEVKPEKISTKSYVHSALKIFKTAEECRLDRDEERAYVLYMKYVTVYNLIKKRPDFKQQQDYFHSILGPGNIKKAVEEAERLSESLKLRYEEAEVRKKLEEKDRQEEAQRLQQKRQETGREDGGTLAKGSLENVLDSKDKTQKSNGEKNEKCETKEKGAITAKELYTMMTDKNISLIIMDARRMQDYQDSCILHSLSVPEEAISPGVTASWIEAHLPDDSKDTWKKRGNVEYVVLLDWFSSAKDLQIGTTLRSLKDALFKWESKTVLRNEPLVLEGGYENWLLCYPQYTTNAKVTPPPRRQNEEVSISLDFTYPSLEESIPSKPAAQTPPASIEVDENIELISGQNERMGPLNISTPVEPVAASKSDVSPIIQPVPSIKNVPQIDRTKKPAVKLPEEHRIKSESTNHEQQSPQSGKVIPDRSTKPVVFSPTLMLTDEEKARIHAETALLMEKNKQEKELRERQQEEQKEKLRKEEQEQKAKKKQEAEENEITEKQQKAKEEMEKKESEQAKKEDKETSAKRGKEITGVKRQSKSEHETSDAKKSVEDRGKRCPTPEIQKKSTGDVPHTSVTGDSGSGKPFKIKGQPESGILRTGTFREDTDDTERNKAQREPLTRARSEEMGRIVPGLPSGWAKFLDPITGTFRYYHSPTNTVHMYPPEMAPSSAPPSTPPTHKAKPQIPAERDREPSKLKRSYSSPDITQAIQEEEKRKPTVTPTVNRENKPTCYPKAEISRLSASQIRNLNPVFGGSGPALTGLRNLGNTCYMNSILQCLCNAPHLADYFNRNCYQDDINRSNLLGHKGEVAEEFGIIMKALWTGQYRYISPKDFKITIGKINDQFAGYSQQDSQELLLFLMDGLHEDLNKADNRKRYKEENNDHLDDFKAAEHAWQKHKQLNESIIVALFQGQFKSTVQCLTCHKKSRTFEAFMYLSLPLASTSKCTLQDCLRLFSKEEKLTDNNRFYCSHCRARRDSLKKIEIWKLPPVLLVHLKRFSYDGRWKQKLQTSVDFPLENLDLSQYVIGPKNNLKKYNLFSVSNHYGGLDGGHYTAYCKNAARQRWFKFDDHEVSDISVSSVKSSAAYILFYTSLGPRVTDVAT
# USP28 block: inhibitors of human USP28 deubiquitinase | AID 1645857, 2021 | 3% of 47,000 active | inhibition, % at 25 µM | purified USP28, Ub-rhodamine cleavage fluorescence, 30 min
# Starred values were filed as active, the others as inactive; i = inactive; . = no result shown. Cut-off read from the data, not from the text of the source: active = inhibition above about 30%; inactive = the rest.
SMILES,USP17 inh,USP30 block,USP8 inh,USP28 block
O=C(NCCN1CCOCC1)c1cc(-c2ccc(Br)cc2)nc2ccccc12,0,4,-4,-3
Cc1sc2c(=O)n(C3CCCCC3)cnc2c1C(=O)NC1CCCC1,1,4,0,1
COC(=O)c1ccc(C2CC(=O)Nc3c2sc(C(=O)O)c3-c2ccc(OC)cc2)cc1 (stereo unspecified),11,34*,2,13
NC(=O)c1nc(Nc2ccccc2)sc1N,-6,-17,-5,-7
COc1ccc(Nc2nc(C(=O)NCc3ccccc3)cc3occc23)cc1,57*,-12,55*,24
Cc1ccc(NC(=O)CSc2cc(N3CCCCC3)ncn2)cc1F,0,31*,-7,25
COc1ccc(N(CC(=O)NC2CCCCC2)C(=O)c2ccc(-c3ccccc3)[nH]2)cc1OC,78*,-11,3,-8
Cc1cc(C(=O)N2CCC(c3nc4ccccc4cc3C(=O)N3CCCC3)CC2)on1,2,17,18,6
COc1cc2[nH]c(=O)n(Cc3ccc(C(=O)N4CCN(C5CCCCC5)CC4)cc3)c(=O)c2cc1OC,18,33*,-15,-2
COC(=O)c1ccc(C)c(NC(=O)c2nn(Cc3ccccc3)c(=O)c3ccccc23)c1,-4,-111,25,-2
Cc1ccc(CN2CC(=O)N3Cc4[nH]c5ccccc5c4C[C@@H]3C2=O)cc1,-2,-10,-7,-2
CC(=O)N1CCC(c2cc(-c3cc(F)ccc3C(=O)O)nc(C)n2)C1 (stereo unspecified),6,13,12,9
O=C(Nc1ccccc1)C1CCCN(C(=O)c2cc3ccccc3[nH]2)C1 (stereo unspecified),60*,33*,23,9
N#Cc1ccc(N2CCN(S(=O)(=O)c3ccc(Cl)cc3)CC2)cc1,6,31*,19,16
Cc1ccn2c(=O)cc(COc3cccc(NC(=O)Nc4ccc(F)cc4)c3)nc2c1,38*,-36,21,1
Cc1ccc(C(=O)NCc2ccc3c(c2)OCO3)cc1NC(=O)c1nsc2ccccc12,-64,-125,0,-74
CCOc1ccc(NC(=O)CSc2cc(=O)n(C)c3cc(Cl)ccc23)cc1,47*,18,0,2
CCOc1ccccc1CNC(=O)CCCN1C(=O)C(c2ccccc2)Oc2cccnc21 (stereo unspecified),10,-6,1,-4
CC(=O)C1=C(C)Nc2nc3ccccc3n2C1c1cccs1 (stereo unspecified),38*,49*,-1,22
N#Cc1cccc(NC(=O)CSc2nnc3c4ccccc4nc(-c4ccco4)n23)c1,-7,-210,7,-52
CCOC(=O)c1noc2ncn(Cc3nc(-c4cccc(C)c4)oc3C)c(=O)c12,0,2,-12,4
O=C(NC1CCCC1)C(c1ccncc1)N(C(=O)c1ccco1)c1ccc2c(c1)OCCO2 (stereo unspecified),25,5,48*,6
COc1ccc(Nc2nc(N3CCCC3)nc3c2cnn3C)cc1,49*,39*,17,2
c1ccc(COc2ccc3[nH]c4c(c3c2)CCCCCC4)cc1,42*,-26,-3,3
COc1ccc(-c2nc(-c3cn(-c4cccc(Cl)c4)nn3)no2)c(OC)c1,65*,.,30,.
SMILES,USP17 inh,USP30 block,USP8 inh,USP28 block
O=C(Cc1ccc(Cl)cc1)Nc1nonc1-c1ccccc1,-36,19,19,-2
O=C(Nc1cccc(C(F)(F)F)c1)N1CCCn2c(nc3ccccc32)C1,37*,79*,21,32*
Nc1cc(C2CCN(S(=O)(=O)c3ccc4c(c3)CCCC4)CC2)no1,16,48*,17,10
O=C(NCCc1ccccc1)c1nc(-c2ccc3cc[nH]c3c2)no1,48*,7,3,6
COC(=O)c1cccc(C(=O)NC2(c3nc(C)no3)CCCCC2)c1,8,16,12,3
Cc1cccc(CNC(=O)c2cnc3sc4c(n3c2=O)CCCC4)c1,16,37*,2,7
COc1cc(C(=O)Nc2ccccc2Cc2ccccc2)cc(OC)c1OC,32*,36*,14,4
Cc1nc(N2CCCCC2)c2c(C)c(C(=O)Nc3ccc(Oc4ccc(Cl)cc4)cc3)sc2n1,9,2,13,14
Cc1nc(-c2ncc[nH]2)cc(C2CCCN(Cc3cscn3)C2)n1 (stereo unspecified),-32,-15,0,-26
N#Cc1ccc(Cl)cc1NC(=O)COC(=O)c1n[nH]c2ccccc12,-13,-74,34*,-10
COC[C@H]1CCCN1C(=O)CC[C@H]1CNC(=O)[C@@H]2[C@@H](CCN2C2CCCCC2)N1C,-64,-17,25,20
Cc1ccc2nc3c(cc2c1)CN(Cc1ccco1)C(=O)O3,18,2,3,-2
Cc1ccc(C(=O)N2CCCCC2c2cc(-c3nccn3C)nc(C)n2)cn1 (stereo unspecified),-16,-26,-21,-10
CCc1ccc(NC(=O)CSc2nc3nccnc3c(=O)n2Cc2ccc(F)cc2)cc1,7,-1,44*,-9
O=S(=O)(c1ccc(-c2ccco2)cc1)C1CCN(CCc2ccccn2)CC1,31*,-51,4,-12
O=C(Nc1nc2c(s1)CCCCC2)c1cn2cccnc2n1,-30,0,-1,0
N#Cc1ccc(C(=O)Nc2ccc([C@H]3OCC(=O)N[C@@H]3CO)cc2)cc1,33*,35*,3,0
Cc1nnc(NCc2cccnc2)c2c1nnn2Cc1ccccc1Cl,-2,60*,-25,18
CN(C)C(=O)CSc1nnc(-c2ccccc2O)n1Cc1ccccc1,10,11,18,1
O=C(Nc1cc(Cl)ccc1-n1cncn1)c1ccc(-n2cccn2)cc1,22,-71,5,7
CCCn1c(-c2ccc(OC)cc2)nc2ccccc21,-4,.,4,.
Cc1nn(-c2ccc3nncn3n2)c2c1C(c1ccc(C(C)C)cc1)CC(=O)N2 (stereo unspecified),19,45*,17,16
COc1ccc(NS(=O)(=O)c2ccc(NC(=O)Nc3ccc(Cl)cc3)cc2)cc1,56*,29,21,42*
CCOc1ccc(S(=O)(=O)NCc2ccccc2Cl)c2ccccc12,32*,45*,30*,20
CCn1nnc2c(NCc3ccc(OC)cc3)ncnc21,5,16,12,5
Cc1ccc(NC(=O)CCC2CCCN(c3cc(NC4CC4)ncn3)C2)cc1 (stereo unspecified),-16,-13,-78,0
COCCNC(=O)C1(C)Cn2nc(-c3ccco3)cc2C(=O)N1c1ccc(NC(C)=O)cc1 (stereo unspecified),-6,-51,-17,-19
O=C(CC1C(=O)Nc2nc(-c3ccccc3)nn21)Nc1ccc(Cl)c(C(F)(F)F)c1 (stereo unspecified),-4,-8,-3,-3
Cn1ncc2c(N3CCNC(=O)CC3c3ccccc3)ncnc21 (stereo unspecified),-18,-9,1,-8
